# Shown are actives, neighbours in structure and some others; about 22% of the full set was active somewhere.
# CYP2C19 act: human CYP2C19 activators, primary screen, biochemical, luminescence; activation factor at 5 µM; 96,000 tested, under 10 active; Cytochrome P450 2C19 (Homo sapiens), P33261; AID 1025, 2008; recombinant CYP2C19, luciferin-H EGE luminescence; stronger effect = higher value; 0 = fully inhibited enzyme, 1 = untreated enzyme;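 active = activation factor of at least 2 at 5 µM in the primary screen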;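 also: 0 = wells with 2.5 mM tranylcypromine and 1 = vehicle-only wells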
# CYP2C9 inh: blockers of cytochrome P450 2C9 activity – biochemical, luminescence, ADME assay, primary screen. CYP2C9 Supersomes, luciferin-H conversion. inhibition, % at 5 µM. 20% of 96,000 active;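 active = blocking of liver enzyme CYP2C9 beyond about 50% at 5 µM, limit read from the data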
# Target sequence (P11712 whole entry, looked up): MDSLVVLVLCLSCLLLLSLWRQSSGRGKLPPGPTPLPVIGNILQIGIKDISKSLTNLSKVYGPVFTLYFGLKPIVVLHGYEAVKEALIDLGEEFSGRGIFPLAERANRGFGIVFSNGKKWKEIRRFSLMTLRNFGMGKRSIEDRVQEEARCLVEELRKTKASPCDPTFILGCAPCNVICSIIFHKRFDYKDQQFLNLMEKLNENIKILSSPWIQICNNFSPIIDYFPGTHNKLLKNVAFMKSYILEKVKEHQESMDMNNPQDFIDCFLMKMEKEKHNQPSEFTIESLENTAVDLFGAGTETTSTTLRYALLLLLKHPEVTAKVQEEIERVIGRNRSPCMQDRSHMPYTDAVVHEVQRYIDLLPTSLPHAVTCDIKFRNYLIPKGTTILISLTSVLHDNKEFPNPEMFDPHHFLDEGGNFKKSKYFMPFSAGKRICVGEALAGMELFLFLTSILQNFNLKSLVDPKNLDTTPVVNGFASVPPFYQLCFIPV
# CYP2C9 act: human CYP2C9 activators, primary screen, biochemical, luminescence; Cytochrome P450 2C9 (Homo sapiens), P11712; recombinant CYP2C9, luciferin-H conversion; stronger effect = higher value; factor 1 = untreated enzyme, 0 = blocked; activation factor at 5 µM; 1.4% of 96,000 active; AID 1024, 2008;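 active = activation factor of 2 or more for CYP2C9 at a 5 µM dose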;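 also: 0 = sulfaphenazole-blocked wells and 1 = vehicle-only wells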
# CYP2C19 inhib: blockers of cytochrome P450 2C19 activity – biochemical, luminescence, ADME assay, primary screen; inhibition, % at 5 µM; CYP2C19 Supersomes, luciferin-H EGE luminescence, 30 min; P33261; 21% of 96,000 active;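 active = CYP2C19 inhibition above a set limit at 5 µM in the primary screen, cut at about 50% in these data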;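 also: plate controls were negative control wells for no effect and 2.5 mM tranylcypromine positive control for full effect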
# Measles CPE: compounds protecting cells from measles virus cytopathic effect, primary screen, measles RdRp inhibitor project, single point, MLSMR library, absorbance; Measles virus-infected cells, CPE protection; protection (pct of control), % at 4 µM; 1.5% of 140,000 active; AID 841, 2007; in the data active = protection mostly above about 24%, no sharp cut-off; inactive = mostly below about 26%
# Starred values were filed as active, the others as inactive; nt = no result given.
SMILES,CYP2C19 act,CYP2C9 inh,CYP2C9 act,CYP2C19 inhib,Measles CPE
O=C(CN1CCC(n2nnc3cc(F)ccc32)CC1)Nc1ccc2c(c1)CCC2,0.6,44.6,0.6,44.1,4.2
CCN(CC)C(=O)CSc1nnc(-c2ccco2)n1N,1.1,-7.3,1.1,-9.2,8.0
O=C(NNC1=C(C(=O)C(F)(F)F)CCC1)c1cccc(Cl)c1,0.7,91.1*,0.1,25.8,2.3
Cc1ccc(Oc2ccc(NC(=O)c3ccco3)cc2)cc1,0.4,58.7*,0.4,56.4*,12.9
O=C(CSc1nc2ccccc2c(=O)n1CCCO)NCc1ccccc1,0.7,44.0,0.6,31.0,10.4
CCOC(=O)C1=C(CSc2nc(-c3ccccc3)ccc2C#N)OC(N)=C(C#N)C1c1cccnc1 (stereo not drawn),0.1,94.5*,0.1,92.0*,10.5
O=C(/C=C/c1ccccc1)NC(NC(=S)Nc1cccc(O)c1)C(Cl)(Cl)Cl (stereo not drawn),nt,nt,nt,nt,13.0
Cc1ccnc(SCC(=O)N2CCN(c3cccc(Cl)c3)CC2)n1,0,30.3,0.7,99.0*,4.0
OC1(c2cccc(C(F)(F)F)c2)CCN(c2ncnc3c2[nH]c2ccc(F)cc23)CC1,0.3,85.2*,0.1,71.0*,1.5
CC(C)n1nc(C(=O)Nc2nc3ccc(S(C)(=O)=O)cc3s2)c2ccccc2c1=O,1,20.7,0.8,-3.4,19.1
CCOC(=O)Cc1csc(NC(=O)CN(C)S(=O)(=O)c2cccc3cccnc23)n1,0.1,91.7*,0.1,89.6*,16.3
COc1ccc(/C=N/NC(=O)Cn2nc(C)c([N+](=O)[O-])c2C)cc1,nt,nt,nt,nt,1.3
OC(Cn1nnc2ccccc21)Cn1c(C(F)(F)F)nc2ccccc21 (stereo not drawn),0.7,57.3*,0.4,34.9,15.4
COc1ccc(C(=O)N2CCN(S(=O)(=O)c3cc(Cl)ccc3OC)CC2)cc1,0.3,-16.9,1.2,67.2*,3.2
O=C(Cc1cccs1)Nc1ccccc1NC(=O)Cc1cccs1,0.5,27.8,0.7,50.6*,6.8
CC(C)(Oc1ccc(Cl)cc1)C(=O)NCCN1C(=O)S/C(=C/c2cccnc2)C1=O,nt,nt,nt,nt,9.3
O=c1c2cc(F)ccc2[nH]c(=S)n1CCCN1CCOCC1,0.3,-7.0,1.1,66.7*,23.9
O=C(CNC(=O)c1ccc(Br)o1)NCc1ccc2c(c1)OCO2,0.9,16.2,0.8,11.8,5.0
CCN1C(=O)c2cccc3c(S(=O)(=O)N(C(=O)c4ccncc4)c4ccc(OC)cc4)ccc1c23,nt,nt,nt,nt,4.8
O=S(=O)(c1cccc(S(=O)(=O)N2CCN(c3ncccn3)CC2)c1)N1CCOCC1,nt,nt,nt,nt,31.9
CC1=CC(C)(C)Nc2ccc(OC(=O)c3cccnc3)cc21,0.3,41.1,0.6,71.4*,22.7
CC(NC(=O)CSc1ncnc2nc[nH]c12)c1ccccc1 (stereo not drawn),0.8,93.5*,0.1,22.6,16.4
C/C(N)=C(/C#N)C(=O)CSc1nnc(-c2ccccc2Br)o1,0,-13.2,1.1,95.5*,2.3
CCc1nc2c(sc3nc4c(cc32)COC(C)(C)C4)c(=O)n1Cc1ccco1,0.9,30.2,0.7,13.5,5.1
COc1ccc(C(=O)NC(=S)Nc2cc(C)ccn2)cc1[N+](=O)[O-],nt,nt,nt,nt,10.5
SMILES,CYP2C19 act,CYP2C9 inh,CYP2C9 act,CYP2C19 inhib,Measles CPE
CC1=C(C(=O)OCC2CCCO2)C(c2ccc(O)cc2)NC(=O)N1 (stereo not drawn),1,-8.0,1.1,-0.1,23.0
CSCCC(NS(=O)(=O)c1ccc(Cl)cc1)C(=O)OCC(=O)N1CCCc2ccccc21 (stereo not drawn),nt,nt,nt,nt,1.3
CCn1c(C)cc(/C=C2\NC(=O)N(Cc3ccccc3)C2=O)c1C,0.9,2.4,1,7.7,3.8
CSc1cccc(NC(=O)CN(C)S(=O)(=O)c2ccc(F)cc2)c1,0.4,1.2,1,62.7*,8.3
CCc1cccc2c(C(=O)COC(=O)/C=C/c3ccccc3OC)c[nH]c12,nt,nt,nt,nt,5.5
CCC(=O)c1ccccc1OCCSc1nc(C)cc(=O)[nH]1,0.3,45.2,0.5,72.2*,5.6
CC1=CC(C)(C)Nc2ccc(OC(=O)CN3C(=O)CCC3=O)cc21,1.1,-10.7,1.1,-5.5,3.3
CCc1ccccc1NC(=O)CSc1nnc(-c2ccco2)n1N,0.4,-10.1,1.1,55.8*,7.2
COc1ccc(Cn2nnnc2C(c2cccs2)N2CCSCC2)cc1 (stereo not drawn),0.2,58.6*,0.4,82.6*,11.3
CCCOc1cccc(C2/C(=C(/O)c3ccc(F)cc3)C(=O)C(=O)N2CCN(C)C)c1 (stereo not drawn),1,-7.8,1.1,3.0,4.3
CCOc1ccccc1N1C(=O)c2ccc(C(=O)Nc3cccnc3)cc2C1=O,0.4,65.4*,0.3,56.6*,18.7
Clc1ccccc1-c1nn2c(COc3ccccc3)nnc2s1,0.1,81.6*,0.2,94.9*,3.3
CCn1c2ccccc2c2cc(NS(=O)(=O)c3ccc(C)cc3)ccc21,0.5,86.1*,0.1,54.2*,19.8
COc1ccccc1NC(=O)C1CC(=O)OC1c1ccccc1 (stereo not drawn),0.2,12.2,0.9,78.3*,20.5
CCOC(=O)N1CCN(C(=O)c2ccc(N(Cc3ccccc3)S(C)(=O)=O)cc2)CC1,0.3,89.6*,0.1,68.0*,20.5
COCCOC(=O)c1[nH]c2c(c1C)C(=O)CC(c1ccc(F)cc1)C2 (stereo not drawn),0.2,98.1*,0,82.6*,10.6
Cc1ccccc1OCC(=O)N/N=C1\SCC(=O)N1Cc1ccccc1,nt,nt,nt,nt,15.6
COc1ccc(C(=O)/C=C/Nc2cccc(O)c2)cc1,0.9,-24.8,1.2,7.2,14.9
COc1cccc2[nH]c3c(N4CCCCC4)ncnc3c12,0.7,24.0,0.8,25.6,0.8
CCN(CC)c1ccc2cc(C(N)=O)c(=O)oc2c1,nt,nt,nt,nt,5.8
CSC(=NCc1cccnc1)NS(=O)(=O)c1cccs1,0.3,13.1,0.9,65.0*,4.7
CCN(CC)S(=O)(=O)c1ccc2oc(C(=O)NCC3COc4ccccc4O3)c(C)c2c1 (stereo not drawn),0.7,75.5*,0.2,34.5,5.9
COc1cccc(C(=O)N2CCN(Cc3ccc4c(c3)OCO4)CC2)c1OC,0.9,-20.2,1.2,8.6,9.0
CCn1c(SCC(=O)Nc2ccccc2)nnc1-c1ccc(S(=O)(=O)N2CCOCC2)cc1,0.9,21.7,0.8,12.9,9.1

# Screening data from PubChem BioAssay.
